PostGolgi yeast = growth inhibition of a yeast mutant, post-Golgi transport screen; post-Golgi transport phenotypic cell assay; actives 0.9% (n = 98,000); inhibition, % at 10 µM; AID 739;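 note: yeast cells grown in 1536-well plates; yeast grown about 18 h at 30C before absorbance read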
CYP2C9 inh = human CYP2C9 inhibition; AID 777; CYP2C9 Supersomes, luciferin-H conversion, luminescence; inhibition, % at 5 µM; actives 20% (n = 96,000);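 active = blocking of liver enzyme CYP2C9 beyond about 50% at 5 µM, limit read from the data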
Target sequence (P11712 whole entry, looked up): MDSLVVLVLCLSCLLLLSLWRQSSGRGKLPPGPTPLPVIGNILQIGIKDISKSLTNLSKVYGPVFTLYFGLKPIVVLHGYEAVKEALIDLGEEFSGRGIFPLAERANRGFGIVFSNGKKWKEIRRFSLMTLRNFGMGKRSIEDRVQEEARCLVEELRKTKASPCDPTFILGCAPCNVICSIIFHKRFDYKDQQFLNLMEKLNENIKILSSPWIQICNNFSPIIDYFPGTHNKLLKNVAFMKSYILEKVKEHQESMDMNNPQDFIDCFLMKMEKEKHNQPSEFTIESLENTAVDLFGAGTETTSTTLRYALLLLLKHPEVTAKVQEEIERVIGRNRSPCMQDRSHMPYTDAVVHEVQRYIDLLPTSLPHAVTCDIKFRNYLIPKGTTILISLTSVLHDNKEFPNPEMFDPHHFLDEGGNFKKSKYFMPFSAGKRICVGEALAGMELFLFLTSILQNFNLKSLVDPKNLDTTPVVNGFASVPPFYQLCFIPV
CYP2C19 activ = increases human CYP2C19 enzyme activity | P33261 | recombinant CYP2C19, luciferin-H EGE luminescence; active compounds read high; 0 = fully inhibited enzyme, 1 = untreated enzyme | activation factor at 5 µM | 96,000 tested, under 10 active;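 active = activation factor of at least 2 at 5 µM in the primary screen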
CYP2C19 inh = human CYP2C19 inhibition; P33261; CYP2C19 Supersomes, luciferin-H EGE luminescence, 30 min; inhibition, % at 5 µM; actives 21% (n = 96,000);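 active = CYP2C19 inhibition above a set limit at 5 µM in the primary screen, cut at about 50% in these data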
PostGolgi ctrl = yeast control strain growth, post-Golgi counter-screen; efflux-deficient yeast background strain, growth absorbance A615, 16 h; inhibition, % at 10 µM; actives 5% (n = 98,000)
CYP2C9 activ = increases human cytochrome P450 2C9 activity. actives 1.4% (n = 96,000). recombinant CYP2C9, luciferin-H conversion, luminescence; active compounds read high; factor 1 = untreated enzyme, 0 = blocked. activation factor at 5 µM. AID 1024;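 active = activation factor of 2 or more for CYP2C9 at a 5 µM dose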
Each line names hits and unclear results; the compound was inactive in the other large screens. This is a sample that favours compounds with a hit; in the whole collection about 32% have one here. Cut-off read from the data, not from the text of the source, unless noted: active = inhibition above about 30%; inactive = the rest.

O=S1(=O)C=C(SCc2cccc(Cl)c2)Nc2ccccc21	CYP2C9 inh 74.0, CYP2C19 inh 86.5
CCOc1ccccc1NC(=O)Cc1ccccc1OC	CYP2C19 inh 58, CYP2C9 activ 2.2
Cc1noc(C)c1C(=O)OC(C(=O)NC1CCCC1)c1ccc(F)cc1 (configuration not stated)	none
COc1ccc(-c2cn(/N=C/c3ccc(Cl)cc3Cl)c(N)n2)cc1	CYP2C9 inh 72, CYP2C19 inh 74
Cc1occc1C(=O)N1CCN(C(=O)C2CCCO2)CC1 (configuration not stated)	none
O=C1CC(N2CCN(C/C=C/c3ccccc3)CC2)C(=O)N1CCc1ccccc1 (configuration not stated)	none
N#CC(c1ccc(Cl)cc1)c1ccc2c(C(F)(F)F)cc(C(F)(F)F)nc2n1 (configuration not stated)	PostGolgi yeast 81.8, CYP2C9 inh 75.9, CYP2C19 inh 77.1, PostGolgi ctrl 91.1
O=C1c2ccccc2-c2nccnc21	none
Cc1cc(NC(=O)CN2C(=O)C3CC=CCC3C2=O)no1 (configuration not stated)	none
Cc1cc2ncn(C(=O)c3c(-c4c(Cl)cccc4Cl)noc3C)c2cc1C	CYP2C9 inh 69, CYP2C19 inh 72
Cc1ccc(S(=O)(=O)/C(C#N)=C/c2c[nH]c3ccccc23)cc1	PostGolgi ctrl 68, CYP2C9 activ 2.1
Cc1onc(-c2c(Cl)cccc2Cl)c1C(=O)N/N=C(\N)COc1ccc(Cl)cc1	CYP2C9 inh 85.8, PostGolgi ctrl 32.2
CC(NC(=O)c1ccnc(C(C)(C)C)c1)c1ccccc1 (configuration not stated)	CYP2C9 inh 55, CYP2C19 inh 56
O=C(NNC(=O)C1CCN(Cc2ccccc2)CC1)c1cccc(Cl)c1	none
Cn1cnnc1SCc1ccc(F)c2ccccc12	CYP2C19 inh 56
CCCCOC(=O)Nc1nc(CC(=O)OCC)cs1	CYP2C9 inh 82, CYP2C19 inh 91
O=S(=O)(c1ccccc1Cl)N1CCCC(c2nc(-c3cccnc3)no2)C1 (configuration not stated)	CYP2C9 inh 78.7, CYP2C19 inh 95.0
Cc1cc2c(C)nc(Cc3ccccc3)nc2o1	CYP2C19 inh 74
CCC(=O)Nc1ccc(C(=O)CSc2nnc(-c3cccnc3)o2)cc1	none
COC(=O)c1scc(C)c1N/N=C(\C)c1ccc(F)cc1F	none
Cc1ccc2cc(C#N)c(SCC(=O)NCc3ccco3)nc2c1	CYP2C9 inh 75
COc1ccc(-c2cc(C(=O)NCCCn3ccnc3)no2)cc1OC	CYP2C9 inh 50.4, CYP2C19 inh 65.2
Cc1ccc(NC(=O)c2sc3nc[nH]c(=O)c3c2C)c(C)c1	none
COc1ccccc1NC(=O)C(C)NS(=O)(=O)c1ccc(Cl)cc1 (configuration not stated)	CYP2C19 inh 74, CYP2C9 activ 3.4
CCCOc1ccc(-c2nnn(CC(=O)c3c[nH]c4ccccc34)n2)cc1	none
O=C(Nc1cnc2ccccc2c1)c1ccncc1	CYP2C9 inh 70, CYP2C19 inh 86
O=C(N/N=C/c1cccnc1)C1CCCN(S(=O)(=O)c2ccccc2)C1 (configuration not stated)	none
CC1CCCN(C(=O)C2CCN(CC3CC=CCC3)CC2)C1 (configuration not stated)	none
COc1ccc(C(C(=O)NCc2ccccc2)N(Cc2ccc3c(c2)OCO3)C(=O)c2cnccn2)cc1 (configuration not stated)	CYP2C9 inh 94, CYP2C19 inh 94
COc1ccc(Br)cc1/C=N/NC(=O)c1nc(-c2ccccc2)n2c1CCCCC2	CYP2C19 inh 60, PostGolgi ctrl 36
COCCNC(=O)CCc1nc(-c2ccccc2)no1	none
O=C(C1CCCN(S(=O)(=O)c2ccc(F)cc2)C1)N(Cc1cccs1)C1CC1 (configuration not stated)	CYP2C9 inh 72.7, CYP2C19 inh 94.6
COc1ccc(C(=O)Nc2ccncc2)cc1OC	CYP2C19 inh 57
Cc1ccc(NC(=O)C2=C(O)c3ccccc3N(C)S2(=O)=O)cc1	CYP2C9 inh 73
CN(C)CC(=O)c1ccc(-c2ccccc2)cc1	none
CCC(=O)Nc1ccccc1C(=O)OCc1ccc(C(=O)c2ccccc2)cc1	CYP2C9 inh 62
CCCCCCCNC(=O)COc1ccc2c(c1)C(=O)CC(C)(C)O2	CYP2C9 inh 96, CYP2C19 inh 88
Cn1nc(-c2ccc(OCC(N)=O)cc2)c2ccccc2c1=O	CYP2C9 inh 61
FC(F)(F)c1cccc(N2CCN(Cc3cccnc3)CC2)c1	CYP2C9 inh 81, CYP2C19 inh 96
COCCCNC(=O)Cn1nc(-c2ccc(C)cc2)ccc1=O	none
N#CCCn1c(C2CCCCC2)nc2ccccc21	none
COc1ccccc1CN(Cc1cc2cc(C)ccc2[nH]c1=O)Cc1nnnn1CC1CCCO1 (configuration not stated)	CYP2C9 inh 56
COc1ccccc1N1CC(C(=O)Nc2cccc(C(=O)O)c2)CC1=O (configuration not stated)	none
CCCCS(=O)(=O)/C=C\C1C2C=CC(C2)C1S(=O)(=O)CCCC (configuration not stated)	CYP2C9 inh 52, CYP2C19 inh 76
COc1ccc(NC(=O)CN2C(=O)CC(C)(C)S(=O)(=O)c3ccccc32)cc1	none
CCN1CCCC1CNC(=O)CN1C(=O)COc2ccc(C)cc21 (configuration not stated)	none
Cc1nc2ccccc2n1CC(=O)N/N=C\C=C\c1ccccc1	none
O=C(COc1cccc2ccccc12)Nc1nc2ccccc2[nH]1	none
Oc1ccc(/C=C/c2nc(-c3ccccc3O)n(-c3ccccc3)n2)cc1	PostGolgi ctrl 38
CC1CC(N(C(=O)c2ccco2)c2ccccc2)c2ccccc2N1C(=O)c1ccco1 (configuration not stated)	CYP2C9 inh 88, CYP2C19 inh 91
CCN(Cc1ccccc1)C(=O)Cn1cc2c(n1)CCCC2	none
Cc1cc(Cl)ccc1NC(=O)CSc1nnc(-c2ccncc2)n1Cc1ccco1	CYP2C9 inh 90, CYP2C19 inh 86
COc1ccc(C2C=C(c3ccc(Br)s3)Nc3ncnn32)cc1OC (configuration not stated)	CYP2C9 inh 50, CYP2C19 inh 98, PostGolgi ctrl 35
Cc1cccc(NC(=O)CSc2nnnn2C)n1	none
O=C(CSc1nnc2c(Cl)cc(Cl)cn12)N1CCOCC1	none
Cc1ccc2[nH]c3c(=O)n(CCN4CCOCC4)cnc3c2c1	none
CC(=O)Nc1ccc(S(=O)(=O)N2CCSC2c2ccc(C)cc2)cc1 (configuration not stated)	CYP2C9 inh 55
CC#CCCCC(=O)Nc1ccc(C(=O)O)cc1	none
Cc1csc(NC(=O)C2CCCN(S(=O)(=O)c3ccc4c(c3)oc(=O)n4C)C2)n1 (configuration not stated)	CYP2C19 inh 52
O=C(Nc1ccc(F)cc1)c1ccc(-n2ccnc2)nc1	CYP2C9 inh 96, CYP2C19 inh 100
CSCC[C@H](NC(=O)OC(C)(C)C)C(=O)N1CCC(C(=O)N[C@H](C(=O)O)C(C)C)CC1	none
CCOC(=O)C1CCCN(C(=O)Cc2ccc(C)cc2)C1 (configuration not stated)	none
Cc1sc2nc(C)n(/N=C/c3ccccc3O)c(=O)c2c1C	CYP2C19 inh 86
